The values that follow come from PubChem BioAssay (NCI).

Compounds without any hit were thinned out: in the full panel of roughly 79,000, 15% have a hit. Activity calls are given as the source filed them. No stated cut-off is given here; in the data, active means growth inhibition above about 70%; inactive means the rest. Where a SMILES comes first, the peptide text is derived from it. The star is where a group is joined. Cbz = O=C(OCc1ccccc1)*

The nature of one test: NCI Yeast Anticancer Drug Screen. Data for the mec2-1 strain (AID 157). The note with it: S. cerevisiae mec2-1 strain, at 50.0 µM, stronger effect = higher value. Summed up:
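Using mec2-1 yeast: add compound, measure growth, express inhibition versus vehicle-treated cultures.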
`CC(C)(CS(C)(=O)=O)C(=O)O`: the growth inhibition was -18.9% (inactive).

For the compound `COC(=O)C(CO)NC(=O)C(CO)NC(=O)OCc1ccccc1` (stereo not drawn) (Cbz-Ser-Ser-OMe; configuration not given here), the growth inhibition is 3.7% (inactive).

As for `O=C1O/C(=C(\Br)c2ccc([N+](=O)[O-])cc2)c2ccccc21`, the growth inhibition is -27.4% (inactive).

With `CC(=O)OCC1OC(n2c(-c3ccc(C)cc3)cc(-c3ccccc3)c(C#N)c2=S)C(OC(C)=O)C(OC(C)=O)C1OC(C)=O` (stereo not given), the growth inhibition is 9.35% (inactive).

As for `Cc1ccc(C(=O)/C=C/c2ccc(N(C)C)cc2)cc1`, the growth inhibition was 1.95% (inactive).

Consider `Clc1cc(Cl)c(Cl)c(Cl)c1Cl`, for which the growth inhibition was -9.95% (inactive).

In the case of `Cc1c(-c2ccccc2)[nH]c2ccc(Cl)cc2c1=O`, the growth inhibition was -30.9% (inactive).

Turning to `CN(C)C(=O)C(c1ccccc1)P(=O)(c1ccccc1)c1ccccc1` (stereo not given), the growth inhibition was -12.1% (inactive).

In the case of `O=[N+]([O-])c1ccc(SC2=NCCCN2C2CCCCC2)c(Cl)c1`, the growth inhibition was -13.9% (inactive).

On to `C/C(=N\NC(=O)C1CCCO1)c1cccc2ccccc12` (stereo not given), for which the growth inhibition is 11.5% (inactive).

Regarding `COc1ccc(Sc2cccc(Cl)c2)c(C(=O)O)c1`, the growth inhibition was -18.4% (inactive).

In the case of `NC(=S)N/N=C\C(CC(O)C(O)CO)=N\NC(N)=S` (stereo not given), the growth inhibition is 6.55% (inactive).

With `COC(=O)/C=C1/CC[C@H]2[C@@H]3CCC4=CC(=O)CC[C@]4(C)[C@H]3C(=O)C[C@]12C`, the growth inhibition was 6.35% (inactive).

On to `CCCCCCC1N(C(C#N)c2ccccc2)CCCN1C(C#N)c1ccccc1` (stereo not given), for which the growth inhibition is 14.2% (inactive).

In the case of `CC(C)(C)n1nnnc1N`, the growth inhibition is -7.55% (inactive).

With `C/C(=N/O)c1ccc(O)cc1O`, the growth inhibition was -1.2% (inactive).

Regarding `CC(=O)OC1CC23CCC(=O)C2(CC3)C1` (stereo not given), the growth inhibition was -5.8% (inactive).

For the compound `N#Cc1c(C(F)(F)F)cc(-c2cccs2)nc1SC(C(=O)Nc1c(F)cccc1F)c1ccccc1` (stereo not given), the growth inhibition was -19.6% (inactive).

As for `NC(=S)c1ccc[n+](Cc2c(Cl)cccc2Cl)c1`, the growth inhibition was 3.6% (inactive).

Take `O=C1CC(c2ccccc2)NCN1` (stereo not given): the growth inhibition is 1% (inactive).

In the case of `O=C(C[n+]1cc(Br)cc(Br)c1)c1ccc(Br)cc1`, the growth inhibition is -0.15% (inactive).

As to `COc1ccccc1C(OC)c1ccccc1C(=O)O` (stereo not given), the growth inhibition is -17.1% (inactive).

Consider `COc1cc(C(C)Cl)ccc1OC(=O)c1ccccc1` (stereo not given), for which the growth inhibition is -5% (inactive).

Consider `N=C(c1ccc2ccccc2c1)c1ccccc1Cc1ccccc1`, for which the growth inhibition was -24.2% (inactive).

Regarding `COc1cc([C@@H]2C3C(=O)c4ccccc4C3[C@@H](c3cc(OC)c(OC)c(OC)c3)C23Cc2ccccc2C3=O)cc(OC)c1OC` (stereo not given in full), the growth inhibition was -0.95% (inactive).

As for `CC(C)n1nnnc1-c1ccccc1`, the growth inhibition is -8.5% (inactive).

On to `NC1NC(=O)C(CCCOc2ccc([N+](=O)[O-])cc2)C(c2ccccc2)N1` (stereo not given), for which the growth inhibition is -11.8% (inactive).

Regarding `N#C/C(=C\c1ccco1)c1ccc([N+](=O)[O-])cc1`, the growth inhibition was 15.1% (inactive).

Regarding `COc1cc2c(cc1O)CN1Cc3c(ccc(OC)c3O)C2C1` (stereo not given), the growth inhibition is -14.4% (inactive).

With `CCCCC1(CO)NC(=O)NC1=O` (stereo not given), the growth inhibition was -13.9% (inactive).

For the compound `c1ccc(-c2cc(-c3ccccc3)c3ccc4c(-c5ccccc5)cc(-c5ccccc5)c5ccc2c3c54)cc1`, the growth inhibition was -17.4% (inactive).

For `CN(C(=O)Sc1ccc([N+](=O)[O-])cc1)c1ccc([N+](=O)[O-])cc1`, the growth inhibition was 15.2% (inactive).

Regarding `COC(=O)c1c[nH]c(C=O)c1C`, the growth inhibition is -0.7% (inactive).

For the compound `O=C(N/N=C/c1ccc(Cl)cc1Cl)c1cccc([N+](=O)[O-])c1`, the growth inhibition is -8.7% (inactive).

For `CCOC(=O)C(C#N)=C1c2ccccc2Oc2ccccc21`, the growth inhibition was 0.9% (inactive).

For `NC1c2ccccc2CCc2ccccc21`, the growth inhibition is -13.7% (inactive).

For the compound `Clc1ccc(CCn2cncn2)cc1`, the growth inhibition was -11.9% (inactive).

In the case of `O=C(Nc1ncnc2c1ncn2C1OC(COC(=O)c2ccccc2)C(OC(=O)c2ccccc2)C1OC(=O)c1ccccc1)c1ccccc1` (stereo not given), the growth inhibition is 15.6% (inactive).

On to `COc1ccc(CC2OC(C)CC(C)(C)O2)cc1` (stereo not given), for which the growth inhibition is -12.2% (inactive).

As to `CSc1nc2nc[nH]c(=O)c2[nH]1`, the growth inhibition is -11.6% (inactive).

Another test in a line: NCI Yeast Anticancer Drug Screen. Data for the sgs1 mgt1 strain (AID 161).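 Further: 0% = growth of cultures given vehicle only.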 The note with it: S. cerevisiae sgs1 mgt1 strain, at 50.0 µM, stronger effect = higher value. Summed up:
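Compounds are added to genetically altered yeast, and growth is compared with cultures given vehicle alone to give percent inhibition.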
`CC(C)(CS(C)(=O)=O)C(=O)O`: the growth inhibition is 3.05% (inactive).

For the compound `COC(=O)C(CO)NC(=O)C(CO)NC(=O)OCc1ccccc1` (stereo not drawn) (Cbz-Ser-Ser-OMe; configuration not given here), the growth inhibition was -0.25% (inactive).

Consider `O=C1O/C(=C(\Br)c2ccc([N+](=O)[O-])cc2)c2ccccc21`, for which the growth inhibition is 19.4% (inactive).

`CC(=O)OCC1OC(n2c(-c3ccc(C)cc3)cc(-c3ccccc3)c(C#N)c2=S)C(OC(C)=O)C(OC(C)=O)C1OC(C)=O` (stereo not given): the growth inhibition was 6.15% (inactive).

As to `Cc1ccc(C(=O)/C=C/c2ccc(N(C)C)cc2)cc1`, the growth inhibition is 34.8% (inactive).

With `Clc1cc(Cl)c(Cl)c(Cl)c1Cl`, the growth inhibition was -0.15% (inactive).

As for `Cc1c(-c2ccccc2)[nH]c2ccc(Cl)cc2c1=O`, the growth inhibition is 28.9% (inactive).

Take `CN(C)C(=O)C(c1ccccc1)P(=O)(c1ccccc1)c1ccccc1` (stereo not given): the growth inhibition is -0.9% (inactive).

Take `O=[N+]([O-])c1ccc(SC2=NCCCN2C2CCCCC2)c(Cl)c1`: the growth inhibition is 12.8% (inactive).

On to `C/C(=N\NC(=O)C1CCCO1)c1cccc2ccccc12` (stereo not given), for which the growth inhibition is 5.55% (inactive).

Regarding `COc1ccc(Sc2cccc(Cl)c2)c(C(=O)O)c1`, the growth inhibition is -27.2% (inactive).

Turning to `NC(=S)N/N=C\C(CC(O)C(O)CO)=N\NC(N)=S` (stereo not given), the growth inhibition is 4.45% (inactive).

For the compound `COC(=O)/C=C1/CC[C@H]2[C@@H]3CCC4=CC(=O)CC[C@]4(C)[C@H]3C(=O)C[C@]12C`, the growth inhibition is 14.3% (inactive).

`CCCCCCC1N(C(C#N)c2ccccc2)CCCN1C(C#N)c1ccccc1` (stereo not given): the growth inhibition was 16.6% (inactive).

Consider `CC(C)(C)n1nnnc1N`, for which the growth inhibition is 6% (inactive).

For `C/C(=N/O)c1ccc(O)cc1O`, the growth inhibition is 3.65% (inactive).

Regarding `CC(=O)OC1CC23CCC(=O)C2(CC3)C1` (stereo not given), the growth inhibition is 1.85% (inactive).

As for `N#Cc1c(C(F)(F)F)cc(-c2cccs2)nc1SC(C(=O)Nc1c(F)cccc1F)c1ccccc1` (stereo not given), the growth inhibition was 23% (inactive).

Regarding `NC(=S)c1ccc[n+](Cc2c(Cl)cccc2Cl)c1`, the growth inhibition was -0.8% (inactive).

For `O=C1CC(c2ccccc2)NCN1` (stereo not given), the growth inhibition is 7.1% (inactive).

Regarding `O=C(C[n+]1cc(Br)cc(Br)c1)c1ccc(Br)cc1`, the growth inhibition is -0.05% (inactive).

As for `COc1ccccc1C(OC)c1ccccc1C(=O)O` (stereo not given), the growth inhibition is -1.4% (inactive).

For `COc1cc(C(C)Cl)ccc1OC(=O)c1ccccc1` (stereo not given), the growth inhibition was 3.95% (inactive).

In the case of `N=C(c1ccc2ccccc2c1)c1ccccc1Cc1ccccc1`, the growth inhibition was 6.15% (inactive).

Consider `COc1cc([C@@H]2C3C(=O)c4ccccc4C3[C@@H](c3cc(OC)c(OC)c(OC)c3)C23Cc2ccccc2C3=O)cc(OC)c1OC` (stereo not given in full), for which the growth inhibition was -11.2% (inactive).

Turning to `CC(C)n1nnnc1-c1ccccc1`, the growth inhibition was 2% (inactive).

On to `NC1NC(=O)C(CCCOc2ccc([N+](=O)[O-])cc2)C(c2ccccc2)N1` (stereo not given), for which the growth inhibition was 6.6% (inactive).

For `N#C/C(=C\c1ccco1)c1ccc([N+](=O)[O-])cc1`, the growth inhibition was 25.6% (inactive).

As to `COc1cc2c(cc1O)CN1Cc3c(ccc(OC)c3O)C2C1` (stereo not given), the growth inhibition is -1.8% (inactive).

In the case of `CCCCC1(CO)NC(=O)NC1=O` (stereo not given), the growth inhibition was -8.7% (inactive).

In the case of `c1ccc(-c2cc(-c3ccccc3)c3ccc4c(-c5ccccc5)cc(-c5ccccc5)c5ccc2c3c54)cc1`, the growth inhibition was -14.3% (inactive).

Consider `CN(C(=O)Sc1ccc([N+](=O)[O-])cc1)c1ccc([N+](=O)[O-])cc1`, for which the growth inhibition was 9.8% (inactive).

`COC(=O)c1c[nH]c(C=O)c1C`: the growth inhibition is -6.95% (inactive).

On to `O=C(N/N=C/c1ccc(Cl)cc1Cl)c1cccc([N+](=O)[O-])c1`, for which the growth inhibition was 32.5% (inactive).

In the case of `CCOC(=O)C(C#N)=C1c2ccccc2Oc2ccccc21`, the growth inhibition is -2% (inactive).

With `NC1c2ccccc2CCc2ccccc21`, the growth inhibition was 17.6% (inactive).

On to `Clc1ccc(CCn2cncn2)cc1`, for which the growth inhibition is -44.9% (inactive).

`O=C(Nc1ncnc2c1ncn2C1OC(COC(=O)c2ccccc2)C(OC(=O)c2ccccc2)C1OC(=O)c1ccccc1)c1ccccc1` (stereo not given): the growth inhibition is -1.25% (inactive).

On to `COc1ccc(CC2OC(C)CC(C)(C)O2)cc1` (stereo not given), for which the growth inhibition was 4.75% (inactive).

For the compound `CSc1nc2nc[nH]c(=O)c2[nH]1`, the growth inhibition was -5.75% (inactive).
